Inconclusive results are not listed. Where a call stands in place of a potency, no number is given. Calls of active or inactive are those of the source. Calls follow the shape of the dose curve; as a rule, active = well fitted inhibition curve with a large enough effect; inconclusive = small, poorly fitted or top-dose-only effect; inactive = flat fitted curve, though single readings scatter. Peptide text beside a SMILES is read from it.
Assays:
Test in all cases: qHTS profiling for inhibitors of Plasmodium falciparum proliferation (AID 504749); also: nearly all actives have a fitted effect of over 60% in size
Conditions in all cases: P. falciparum in erythrocytes, SYBR Green DNA, 72 h; series mostly up to 28.7 µM
[1] = test system: CP268
Procedure, shortened: (§1)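 Quantitative HTS: compounds pinned into medium, infected erythrocytes added (0.3% parasitemia, 2.5% hematocrit), 72 h culture at 37 C under 5% CO2. Saponin/Triton lysis with SYBR Green I, overnight RT, then fluorescence read.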

[2] = test system: CP269
Procedure, shortened: as §1

[3] = test system: CP286
Procedure, shortened: as §1

[4] = test system: CP291
Procedure, shortened: as §1

[5] = test system: CP297
Procedure, shortened: as §1

[6] = test system: CP305
Procedure, shortened: as §1

[7] = test system: CP315
Procedure, shortened: as §1

[8] = test system: CP325
Procedure, shortened: as §1

[9] = test system: CP329
Procedure, shortened: as §1

[10] = test system: CP335
Procedure, shortened: as §1
Potency is read from the fitted curve at half-maximal effect.

| Compound | Potency [1] | Potency [2] | Potency [3] | Potency [4] | Potency [5] | Potency [6] | Potency [7] | Potency [8] | Potency [9] | Potency [10] |
| --- | --- | --- | --- | --- | --- | --- | --- | --- | --- | --- |
| CCCCC(C)(O)C/C=C/[C@H]1[C@H](O)CC(=O)[C@@H]1CCCCCCC(=O)OC (some centres undefined) | inactive | inactive | inactive | inactive | inactive | inactive | inactive | inactive | inactive | inactive |
| Nc1ncnc2c1ncn2[C@@H]1O[C@H](COP(=O)(O)OP(=O)(O)OP(=O)(O)O)[C@@H](O)[C@H]1O | inactive | inactive | inactive | inactive | inactive | inactive | inactive | inactive | inactive | inactive |
| O=C(O)c1cc(O)c2c(c1)[O][Bi][O]2 | inactive | inactive | inactive | inactive | inactive | inactive | inactive | inactive | inactive | – |
| C[C@H]1C[C@H]2[C@@H]3CCC4=CC(=O)C=C[C@]4(C)[C@@]3(F)[C@@H](O)C[C@]2(C)[C@@]1(O)C(=O)CO | inactive | inactive | inactive | inactive | inactive | inactive | inactive | inactive | inactive | inactive |
| CO[C@H](C(=O)[C@@H](O)[C@@H](C)O)C1Cc2cc3cc(O[C@H]4C[C@@H](O[C@H]5C[C@@H](O)[C@H](O)[C@@H](C)O5)[C@@H](O)[C@@H](C)O4)c(C)c(O)c3c(O)c2C(=O)[C@H]1O[C@H]1C[C@@H](O[C@H]2C[C@@H](O[C@H]3C[C@](C)(O)[C@H](O)[C@@H](C)O3)[C@H](O)[C@@H](C)O2)[C@H](O)[C@@H](C)O1 (some centres undefined) | 1.35 µM (active) | 1.35 µM (active) | 89.1 nM (active) | 1.2 µM (active) | 2.69 µM (active) | 757 nM (active) | 3.38 µM (active) | 1.69 µM (active) | 1.69 µM (active) | 151 nM (active) |
| CC[N+](C)(C)Cc1ccccc1Br | inactive | inactive | inactive | inactive | inactive | inactive | inactive | inactive | inactive | inactive |
| CC(O)CO (centres undefined) | inactive | inactive | inactive | inactive | inactive | inactive | inactive | inactive | inactive | inactive |
| CCCCC/C=C\C/C=C\CCCCCCCC(=O)O | inactive | inactive | inactive | inactive | inactive | inactive | inactive | inactive | inactive | inactive |
| Cc1cn([C@H]2C[C@H](O)[C@@H](CO)O2)c(=O)[nH]c1=O | inactive | inactive | inactive | inactive | inactive | inactive | inactive | inactive | inactive | inactive |
| CC(=O)N[C@@H](CC(=O)O)C(=O)N[C@@H](CCC(=O)O)C(=O)O (Ac-Asp-Glu-OH) | inactive | inactive | inactive | inactive | inactive | inactive | inactive | inactive | inactive | inactive |
| COCC(=O)Nc1cc(Sc2ccccc2)ccc1N=C(NC(=O)OC)NC(=O)OC | inactive | inactive | inactive | inactive | inactive | inactive | inactive | inactive | inactive | inactive |
| CC1=CCC(C(C)(C)O)CC1 (centres undefined) | inactive | inactive | inactive | inactive | inactive | inactive | inactive | inactive | inactive | inactive |
| CCCCCCCCCCCCCCCC(=O)OCC(COC(=O)CCCCCCCCCCCCCCC)OC(=O)CCCCCCCCCCCCCCC | inactive | inactive | inactive | inactive | inactive | inactive | inactive | inactive | inactive | inactive |
| Nc1c(N=Nc2ccc(-c3ccc(N=Nc4cc(S(=O)(=O)O)c5ccccc5c4N)cc3)cc2)cc(S(=O)(=O)O)c2ccccc12 | inactive | inactive | inactive | inactive | inactive | inactive | inactive | inactive | inactive | inactive |
| CCOc1ccc(N=Nc2ccc(N)cc2N)cc1 | inactive | inactive | inactive | inactive | inactive | inactive | inactive | inactive | inactive | inactive |

Reference: PubChem BioAssay (NCATS)
